Source: PubChem BioAssay (National Center for Advancing Translational Sciences (NCATS))
Only some compounds are listed: those with a hit (about 1.2% of all), similar ones and a draw of the others.
Luc counter – Counterscreen for Luciferase (Kinase-Glo TM) Inhibition; Potency, µM (highest dose often 38.3 µM), inactives show top-dose activity change, negative = inhibition, most hits filed as inhibitors; Kinase-Glo luciferase, ATP luminescence, 8 min; Luciferin 4-monooxygenase (Photuris pensylvanica), Q27757; AID 1379, 2008; hit rate 0.28% among 200,000; active = well fitted inhibition curve with a large enough effect; inconclusive = small, poorly fitted or top-dose-only effect; note: potency is the fitted concentration of half-maximal effect; nearly all actives have a fitted effect of over 60% in size
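Light output from Kinase-Glo luciferase with luciferin and 10 uM ATP in 50 mM imidazole pH 7.2, KCl, MgCl2, Tween 20, BSA; compound pin-delivered, 8-min ambient incubation, then luminescence read.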
hERG WT inh – qHTS for Inhibitors of KCHN2 3.1: Wildtype qHTS | Voltage-gated inwardly rectifying potassium channel KCNH2 (Homo sapiens), Q12809 | hit rate 0.37% among 340,000 | activity change, % at 1.84 µM | AID 720551, 2013 | U2OS, BacMam KCNH2, thallium flux FluxOr; hits give low values;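 active = maximum activity change below -70%; inconclusive = maximum activity change between -70% and -50%; inactive = maximum activity change above -50%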
Target sequence (Q12809 whole entry, looked up): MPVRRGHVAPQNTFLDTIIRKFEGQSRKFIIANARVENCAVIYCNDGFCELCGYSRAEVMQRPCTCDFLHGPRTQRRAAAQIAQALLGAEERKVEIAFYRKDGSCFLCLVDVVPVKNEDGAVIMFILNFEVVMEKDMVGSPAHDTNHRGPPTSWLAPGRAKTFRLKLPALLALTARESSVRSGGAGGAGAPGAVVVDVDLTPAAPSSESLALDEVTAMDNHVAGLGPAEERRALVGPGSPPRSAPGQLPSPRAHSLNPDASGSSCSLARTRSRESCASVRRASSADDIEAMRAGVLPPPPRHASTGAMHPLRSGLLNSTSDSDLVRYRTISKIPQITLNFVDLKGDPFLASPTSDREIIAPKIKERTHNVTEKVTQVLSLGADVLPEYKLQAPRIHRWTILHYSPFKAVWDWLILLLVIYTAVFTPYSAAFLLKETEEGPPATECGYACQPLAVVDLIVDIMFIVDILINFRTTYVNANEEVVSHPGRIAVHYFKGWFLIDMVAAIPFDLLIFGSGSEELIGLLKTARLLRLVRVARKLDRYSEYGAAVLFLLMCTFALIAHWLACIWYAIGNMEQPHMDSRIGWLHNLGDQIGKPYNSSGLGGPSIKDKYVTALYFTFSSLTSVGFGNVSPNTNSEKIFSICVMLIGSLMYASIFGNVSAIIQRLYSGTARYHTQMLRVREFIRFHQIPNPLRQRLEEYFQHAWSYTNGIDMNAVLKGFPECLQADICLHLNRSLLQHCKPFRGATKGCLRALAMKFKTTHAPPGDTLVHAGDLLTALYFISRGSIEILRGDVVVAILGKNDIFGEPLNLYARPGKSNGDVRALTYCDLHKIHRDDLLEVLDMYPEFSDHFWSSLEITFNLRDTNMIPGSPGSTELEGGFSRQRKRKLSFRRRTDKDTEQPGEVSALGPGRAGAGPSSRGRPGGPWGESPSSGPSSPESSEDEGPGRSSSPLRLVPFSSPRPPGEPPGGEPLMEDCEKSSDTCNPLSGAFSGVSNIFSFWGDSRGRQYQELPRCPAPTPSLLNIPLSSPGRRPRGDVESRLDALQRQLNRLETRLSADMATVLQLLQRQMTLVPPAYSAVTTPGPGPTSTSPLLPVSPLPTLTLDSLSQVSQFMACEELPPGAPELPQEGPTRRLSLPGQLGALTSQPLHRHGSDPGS
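U2OS cells transduced with wild-type KCNH2 virus are loaded with FluxOr dye for 45 min, and thallium flux is measured in kinetic reads before and after stimulation buffer. Rate constants are normalized to DMSO controls.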
KCNH2 3.1 inh – qHTS for Inhibitors of KCHN2 3.1: Mutant qHTS | Potassium voltage-gated channel subfamily H member 2, brain isoform KCNH2 3.1 (human) | U2OS KCNH2 3.1, thallium flux FluxOr; hits give low values | activity change, % (tested at about 1.8 µM) | hit rate 0.95% among 340,000 | AID 720553, 2013;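 active = maximum activity change below -70%; inconclusive = maximum activity change from -70% to -50%; inactive = maximum activity change above -50%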;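 note: thallium influx rate constant from kinetic fluorescence after stimulation buffer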
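Kinetic fluorescence (2 min after stimulation buffer) measures Tl+ influx through KCNH2 3.1 expressed by viral transduction in U2OS cells; the rate constant is normalized against DMSO controls serving as positive and negative references.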
An asterisk follows results filed as active; [ ] = remark or other dose. % is set by controls: 0 for no effect and ±100 for the full control effect.

For Cc1cc(NC(=O)CCC(=O)N(CC(=O)NC2CCCC2)c2ccc(F)c(Cl)c2)no1 the results were hERG WT inh -9.3 and KCNH2 3.1 inh -10.6.
For COc1ccc(C(=O)c2ccccc2CN2C(=O)c3ccccc3C2=O)cc1 the results were hERG WT inh 10.8.
For CC(=O)Nc1ccc(S(=O)(=O)NCCOc2ccc(Cl)cc2C)cc1 the results were hERG WT inh -120.2* and KCNH2 3.1 inh -190.4*.
C(=N/Nc1ccccn1)/c1cccnc1 was read as Luc counter -2.8%[7.66 µM].
Screening NC(=O)c1cccn1Cc1cccc(Cl)c1 returned Luc counter -0.1%, hERG WT inh 10.9 and KCNH2 3.1 inh -3.0.
O=C(NCCc1ccccc1)C(c1ccccc1F)N(C(=O)c1csnn1)C1CC1 (configuration not stated) was read as hERG WT inh 12.8 and KCNH2 3.1 inh -86.4*.
Screening CC1(c2ccccc2)NC(=O)N(CC(=O)Nc2ccccc2C(=O)N2CCCCC2)C1=O (configuration not stated) returned hERG WT inh -3.2 and KCNH2 3.1 inh -1.6.
For O=C(N/N=C1\CCc2ccccc21)c1ccccc1O the results were Luc counter 10µM*, hERG WT inh 0.7 and KCNH2 3.1 inh 2.5.
Screening CCOc1ccc(C(C)=O)cc1COC(=O)c1ccccc1C(=O)N(C)Cc1ccccc1 returned hERG WT inh -15.5 and KCNH2 3.1 inh -14.5.
Screening O=C(Nc1ccccc1NC(=O)NC1CCCCC1)NC1CCCCC1 returned Luc counter -2.1%, hERG WT inh -9.2 and KCNH2 3.1 inh -15.0.
Screening O=c1[nH]c(=O)n(Cc2ccco2)c2c1C(C(F)(F)F)(C(F)(F)F)N=C(CCC1CCCCC1)N2 returned Luc counter -3.2% and hERG WT inh -1.6.
Screening Cc1ccc(Cl)cc1N1CCN(CC(O)COCc2ccco2)CC1 (configuration not stated) returned hERG WT inh 65.8.
`O=C(Nc1ccc2c(c1)OCO2)c1cccs1` gave Luc counter 8.91µM*, hERG WT inh -0.4 and KCNH2 3.1 inh 6.5.
Screening O=C(COc1ccccc1)N1CCN(S(=O)(=O)Cc2ccccc2)CC1 returned Luc counter -4.2%, hERG WT inh -268.6* and KCNH2 3.1 inh -8.7.
NC(=O)c1cccn1Cc1ccccc1Cl was read as Luc counter -1.2%, hERG WT inh -301.4* and KCNH2 3.1 inh 1.7.
O=C(Oc1cccc(NC(=O)c2ccccc2Cl)c1)c1ccc([N+](=O)[O-])cc1 was read as Luc counter 2.4%, hERG WT inh -186.3* and KCNH2 3.1 inh -12.8.
For CC1CN(c2nc3ccccc3nc2SCC(=O)Nc2cccc(C(F)(F)F)c2)CC(C)O1 (configuration not stated) the results were hERG WT inh 0.4 and KCNH2 3.1 inh 1.5.
For COc1ccccc1N1CCN(CCN2C(=O)C3CCCN3C2=O)CC1 (configuration not stated) the results were hERG WT inh 3.3 and KCNH2 3.1 inh -15.1.
Cc1ccc(C=C2C(=O)c3ccccc3C2=O)s1 was read as Luc counter 7.08µM*, hERG WT inh -4.5 and KCNH2 3.1 inh 13.9.
COc1ccc(NC(=O)CN2CCN(CC(=O)Nc3ccccc3Cl)CC2)cc1 was read as Luc counter -1.0%, hERG WT inh -21.4 and KCNH2 3.1 inh -85.5*.
Cc1ccc(S(=O)(=O)N2CCN(C(=O)CN(Cc3ccco3)Cc3cccs3)CC2)cc1 was read as hERG WT inh -4.6 and KCNH2 3.1 inh 6.0.
CCc1ccc2[nH]c(C(=O)Nc3ccc(C)c(F)c3)cc2c1 was read as hERG WT inh 1.1 and KCNH2 3.1 inh 14.3.
`CCC1=C(OC(=O)N(CC)CC)N2C(=O)OC(=NCCOC)[C@]2(C)[C@H]2C1=CC[C@H]1C(=O)N(C)C(=O)[C@H]12` gave Luc counter -1.9%.
Screening COc1ccc(CNC(=O)CNC(C)c2ccc(F)cc2)cc1 (configuration not stated) returned hERG WT inh -4.0 and KCNH2 3.1 inh -1.8.
For COc1ncnc2c1ncn2CCCNC1CCN(Cc2ccccc2)CC1 the results were hERG WT inh 0.0 and KCNH2 3.1 inh -11.0.
For Cc1ccccc1OCC(O)CN1CCN(CC(O)COc2ccccc2C)CC1 (configuration not stated) the results were Luc counter -1.3%, hERG WT inh 14.8 and KCNH2 3.1 inh -22.2.
